Activity calls are given as the source filed them. The calls were made as follows: active = hit-call score of the fitted dose curve at least 0.9, where 1 is the maximum; inactive = score below 0.9.

This experiment in a line: ATG_NFI_CIS: Attagene CIS-FACTORIAL HepG2 Assay for human Nuclear Factor I (NFI) (AID 2282989). Conditions: HepG2 cis-regulatory reporter, NFI response element transcription; actives raise or lower the signal. Here is the method:
ATG_CIS is a cell-based, multiplexed-readout assay that uses HepG2, a human liver cell line, with measurements taken at 24 hours after chemical dosing in a 24-well plate.ATG_NFI_CIS is one of 52 assay component(s) measured or calculated from the ATG_CIS assay. It is designed to make measurements of mRNA induction, a form of inducible reporter, as detected with fluorescence intensity signals by Reverse transcription polymerase chain reaction (RT-PCR) and Capillary electrophoresis technology.Data from the assay component ATG_NFI_CIS was analyzed into 1 assay endpoint. This assay endpoint, ATG_NFI_CIS, was analyzed with bidirectional fitting relative to DMSO as the negative control and baseline of activity. Using a type of inducible reporter, measures of mRNA for gain or loss-of-signal activity can be used to understand the reporter gene at the transcription factor-level as they relate to the gene NFIA. Furthermore, this assay endpoint can be referred to as a primary readout, because this assay has produced multiple assay endpoints where this one serves a reporter gene function. To generalize the intended target to other relatable targets, this assay endpoint is annotated to the dna binding intended target family, where the subfamily is nuclear factor I.
Human liver HepG2 cells are transiently transfected with multiple reporter transcription units (MRTUs) in 6-well plates using FuGene 6 reagent (Roche; 3 ml FuGene/1 mg DNA). The MRTU constructs are regulated by a cis-regulating element (promoter). […] A major difference between the CIS and TRANS system is that in CIS activities of endogenous TFs are measured, whereas the TRANS assay evaluates changes in activities of exogenous, chimeric NR-Gal4 proteins. […] At the end of 24 hour incubation, total RNA was isolated using TriZol reagent (Invitrogen). The isolated RNA is then reverse-transcribed using oligo(dT) primer and Mo-MLV reverse transcriptase (Invitrogen) with DNAse I (Ambion) treatment for 30 min. The one-tenth of the produced cDNA was amplified by PCR using Taq DNA polymerase (Invitrogen) and two reporter sequence-specific primers. The PCR products were fluorescently labeled by primer extension with 6-arboxyfluorescein (6-FAM) 5'-labeled reporter sequence-specific primer (2 min at 95 C, 20 s at 68 C and 10 min at 72 C) and these products were digested with 5U of HpaI (New England Biolabs) for 2h at 37 C. The fragments were purified using Qiaquick PCR columns (Qiagen), analyzed on an ABI 3130xL genetic analyzer (Applied Biosystems) with peak positions identified by using a set of X-rhodamine (ROX)-labeled MapMarker1000 molecular weight standards (BioVentures). The raw capillary electrophoresis data was processed using Attagraph software (Attagene).
For the compound `CCOc1nc(F)cc2nc(S(=O)(=O)Nc3c(Cl)cccc3Cl)nn12`, the compound was called inactive.
Same read-out and setting: the entry for `Nc1c(Cl)c(Cl)nc(C(=O)O)c1Cl` is “inactive”; for `CSC(=O)c1c(C(F)F)nc(C(F)(F)F)c(C(=O)SC)c1CC(C)C` it is “inactive”.
For the compound `CNC(=O)Oc1cccc2ccccc12`, the AC50 was 74.5 µM (active).
As to `CCN(CC)c1nc(C)cc(OP(=S)(OC)OC)n1`, the compound was called inactive.
`CCCC(=NOCC)C1=C(O)CC(CC(C)SCC)CC1=O` (stereo not given): the result was inactive.
On to `COCC(=O)N(c1c(C)cccc1C)C(C)C(=O)OC` (stereo not given), for which the call was inactive.
Turning to `Cn1c(-c2ccccc2)cc(-c2ccccc2)[n+]1C`, the outcome was inactive.
The same measure, in the same setting: with `Nc1c(Cl)c(F)nc(OCC(=O)O)c1Cl` the entry was “inactive”; with `N#Cc1c[nH]cc1-c1cccc2c1OC(F)(F)O2`, “inactive”.
The same measure, in the same setting: with `CN/C(=N\[N+](=O)[O-])NCc1cnc(Cl)s1` the entry was “inactive”; with `COC(=O)NS(=O)(=O)c1ccc(N)cc1`, “inactive”.
The same measure, in the same setting: with `CCOC(=O)C(C)OC(=O)c1cc(Oc2ccc(C(F)(F)F)cc2Cl)ccc1[N+](=O)[O-]` (stereo not given) the entry was “inactive”; with `CCCCOCN(C(=O)CCl)c1c(CC)cccc1CC`, “inactive”; with `CCCCC(O)(Cn1cncn1)c1ccc(Cl)cc1Cl` (stereo not given), “inactive”.
For `CC(C)Oc1cccc(NC(=O)c2ccccc2C(F)(F)F)c1`, the call was inactive.
Still for that read-out and setting: with `COP(=O)(OC)O/C(C)=C/C(=O)N(C)C` the entry was “inactive”; with `CC1(C)CCC(=Cc2ccc(Cl)cc2)C1(O)Cn1cncn1` (stereo not given), “inactive”.
On the same count and under the same terms, with `CCNC(=O)NC(=O)C(C#N)=NOC` the entry was “inactive”; with `O=c1n(Cl)c(=O)n(Cl)c(=O)n1Cl`, “inactive”.
Consider `COP(=S)(OC)Oc1ccc([N+](=O)[O-])c(C)c1`, for which the call was inactive.
Same read-out and setting: with `Cc1nc(N(C)C)nc(OC(=O)N(C)C)c1C` the entry was “inactive”.
In the case of `CCOP(=O)(OCC)Oc1nc(Cl)c(Cl)cc1Cl`, the compound was called inactive.
The same measure, in the same setting: the entry for `COCc1cnc(C2=NC(C)(C(C)C)C(=O)N2)c(C(=O)O)c1` (stereo not given) is “inactive”; for `Cc1ccc(N=CN(C)C=Nc2ccc(C)cc2C)c(C)c1` it is “inactive”; for `Clc1nc(Cl)nc(Nc2ccccc2Cl)n1` it is “inactive”.
Regarding `COCC(C)N(C(=O)CCl)c1c(C)csc1C` (stereo not given), the outcome was inactive.
Take `C=CCOC(=O)C(C)(C)OC(=O)c1cc(-n2c(=O)cc(C(F)(F)F)n(C)c2=O)ccc1Cl`: the result was inactive.
For the compound `N#Cc1c(Cl)cccc1Cl`, the compound was called inactive.
The same measure, in the same setting: the entry for `CCOc1nc(C(Cl)(Cl)Cl)ns1` is “inactive”; for `CC(C)(C)C(=O)C(Oc1ccc(Cl)cc1)n1cncn1` (stereo not given) it is “inactive”; for `Clc1cccc(C(Cl)(Cl)Cl)n1` it is “inactive”.
On the same count and under the same terms, with `Cc1cc(C)nc(Nc2ccccc2)n1` the entry was “inactive”; with `OC(c1ccc(Cl)cc1)(c1ccc(Cl)cc1)C(Cl)(Cl)Cl`, “inactive”; with `CC1(C)CON(Cc2ccccc2Cl)C1=O`, “inactive”.
`CCOP(=S)(OCC)Oc1nc(Cl)n(C(C)C)n1`: the compound was called inactive.
With `Cc1cnc(C2=NC(C)(C(C)C)C(=O)N2)c(C(=O)O)c1` (stereo not given), the compound was called inactive.
For `CC(C)Nc1nc(Cl)nc(NC(C)C)n1`, the call was inactive.
The same measure, in the same setting: the entry for `COC(=O)N(C(=O)N1CO[C@@]2(C(=O)OC)Cc3cc(Cl)ccc3C2=N1)c1ccc(OC(F)(F)F)cc1` is “inactive”; for `C=C(C)CN(CC)c1c([N+](=O)[O-])cc(C(F)(F)F)cc1[N+](=O)[O-]` it is “inactive”.

Source of the values: PubChem BioAssay (EPA / NIEHS).
